Growth data for eight compounds are collected here from PubChem BioAssay (NCI).

Common to all, as to assay: NCI-60 one-dose screen, 48 h (100 = growth as untreated, 0 = no growth, -100 = all killed)
Holding throughout (conditions): 10 µM unless noted

For test [1], the system named is HCT-15 colon.
Test [2] has as its system HT29 colon.
Test [3] concerns SNB-75 CNS.
The subject of test [4] is SNB-19 CNS.
For test [5], the system named is U251 CNS.
For test [6], the system named is PC-3 prostate.
In test [7] the test system is SK-MEL-5 melanoma.
The test system of test [8] is UACC-62 melanoma.
The subject of test [9] is LOX IMVI melanoma.
The test system of test [10] is SK-MEL-28 melanoma.
Test [11] has as its system SK-MEL-2 melanoma.
Test [12] relates to EKVX NSCLC.
Test [13] deals with SN12C renal.
The test system of test [14] is UO-31 renal.
In test [15] the test system is TK-10 renal.
For test [16], the system named is ACHN renal.
Test [17] has as its system CAKI-1 renal.
For test [18], the system named is A498 renal.
The subject of test [19] is CCRF-CEM leukemia.
Test [20] concerns MOLT-4 leukemia.

The panel holds about 83,000 compounds, 20% with a hit somewhere; the sample as a whole holds those more often.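 Single-dose data. Exposure time 48 hours. Values below 10 considered active.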 Values without a mark were called inactive. Calls of active or inactive are those of the source.

With `CC(=O)Nc1ccc(C(=O)COc2cccc(/C=C3\CCc4ccccc4C3=O)c2)cc1`, the growth was 89% in [1]; 101% in test [2]; 78.7% in test [3]; 94.1% in [4]; 83.4% in test [5]; 76.1% in test [6]. The growth in test [7] is 64.4%; in test [8], 83.6%; in test [9] it was 71.5%; in test [10] it was 109%; in test [11], 51.2%; in [12] it was 80.3%. Further, the growth in test [13] was 99.5%; in test [14], 5.8% (active); in test [15] it was 103%; in test [16] it was 92.1%; in test [17] it was 254%; in test [18], 92.7%. For the same compound, the growth was 11.6% in test [19] and 38% in test [20].
As to `COc1ccc2nc(N/N=C(\C)c3ccccn3)cc(C)c2c1`, the growth in [1] was -48.5% (active); in test [2], -45.5% (active); in [3] it was -7.43% (active); in test [4], 23.9%; in test [5] it was -85.5% (active); in test [6], 12.9%. For the same compound, the growth in [7] was -86.2% (active); in test [8], -44.2% (active); in test [9], -99.1% (active); in test [10], 20%; in [11] it was -22.8% (active); in test [12], -84.4% (active). Further, the growth in test [13] was 11.8%; in [14], -31% (active); in [15], 18.4%; in [16], -13.8% (active); in [17] it was -3.71% (active); in test [18], -64.5% (active). The growth is -37.4% (active) in test [19] and -49.9% (active) in test [20].
`CC(=O)c1ccccc1NC(=O)C(C)(c1ccccc1)c1ccccc1`: the growth is 104% in [1]; 91.1% in test [2]; 81.1% in test [3]; 97.1% in [4]; 91.6% in test [5]; 66.8% in test [6]. Moreover, the growth in [7] was 6.19% (active); in [8] it was 70.9%; in test [9] it was 81.8%; in [10] it was 111%; in test [11], 70%; in test [12], 92.7%. In addition, the growth in test [13] is 108%; in test [14] it was 81.7%; in test [15], 110%; in test [16], 83.7%; in test [17] it was 108%; in test [18], -17.9% (active). In addition, the figures for the growth in test [19] and in test [20] were 77.4% and 62%, respectively.
For `COc1ccc(/C=C2/SC(=Nc3c(C)nn(-c4ccccc4)c3N)NC2=O)cc1`, the growth in test [1] is 33.3%; in test [2], 16.6%; in test [3], 5.59% (active); in test [4] it was 51.3%; in test [5] it was 40%; in test [6] it was 29.1%. For the same compound, the growth is 21.2% in [7]; 26.8% in [8]; 33.1% in test [9]; 58.7% in test [10]; 39.1% in [11]; 69.3% in [12]. The growth in test [13] was 67.9%; in test [14], 32.8%; in test [15] it was 71.6%; in test [16], 46.8%; in test [17] it was 23%; in [18] it was -54.5% (active). Further, the growth in test [19] is 33.2%; in test [20] it was 51.6%.
Turning to `COC(=O)C1(NC(=O)CNC(=O)OCc2ccccc2)CCCC1`, the growth in test [1] is 103%; in [2] it was 108%; in [3], 88.4%; in test [4], 96.5%; in test [5], 105%; in [6], 103%. Further, the growth is 100% in test [7]; 92.3% in [8]; 97.3% in [9]; 102% in [10]; 102% in test [11]; 98.2% in [12]. For the same compound, the growth in test [13] was 95.4%; in test [14], 93.1%; in test [15], 99.9%; in [16] it was 105%; in [17], 100%; in test [18], 96.9%. Moreover, the growth in test [19] was 101%; in test [20], 111%.
Regarding `NS(=O)(=O)c1ccc(-n2ncc3c(NC4CCCCC4)ncnc32)cc1`, the growth was 86.4% in test [1]; 81.9% in test [2]; 113% in test [3]; 94.1% in test [4]; 96.3% in test [5]; 92.9% in [6]. Moreover, the growth in test [7] was 88.1%; in [8], 97.2%; in test [9], 80.8%; in test [10] it was 98%; in test [11] it was 103%; in test [12], 102%. In addition, the growth in test [13] was 97.5%; in [14], 0.88% (active); in [15] it was 107%; in test [16] it was 92.3%; in test [17] it was 39.6%; in test [18], 106%. Moreover, the figures for the growth in [19] and in test [20] were 82.3% and 72.6%, respectively.
As for `O=CNc1ccc2c(c1)Cc1cc([N+](=O)[O-])ccc1-2`, the growth in [1] is 27%; in [2] it was 37.5%; in [3] it was 15.6%; in [4], 36.2%; in [5] it was 16.4%; in test [6], 32.3%. For the same compound, the growth in test [7] is 18.8%; in [8], 29.6%; in test [9], 40.8%; in test [10] it was 57%; in test [11], 19.2%; in test [12] it was 36%. In addition, the growth is 38.9% in test [13]; 33.3% in [14]; 37.6% in test [15]; 56.6% in test [16]; 29.9% in test [17]; 39.2% in test [18]. Also, the growth in test [19] was 20.9%; in test [20], 29.7%.
On to `COc1cc(NC(=O)NCc2ccco2)ccc1-c1ccc(NC(=O)NCc2ccco2)cc1OC`, for which the growth is 48.7% in [1]; 33.7% in test [2]; 65.3% in test [3]; 72.9% in [4]; 12.4% in test [5]; 33.6% in test [6]. Also, the growth in test [7] is 30.6%; in test [8], 45.3%; in test [9] it was 45.4%; in test [10], 79.8%; in [11] it was 76.3%; in test [12] it was 73%. The growth in test [13] is 69.4%; in [14] it was 73.4%; in test [15], 37.7%; in test [16] it was 60.2%; in [17], 105%; in test [18] it was 65.8%. The growth is 61.3% in test [19] and 62.5% in test [20].
